This is an account of results in PubChem BioAssay (Tox21).

Records with an inconclusive call do not appear. Calls of active or inactive are those of the source. Calls follow the shape of the dose curve; as a rule, active = well fitted cell-killing curve with a large enough effect in the repeat runs; inconclusive = weak or mixed curves, or effect the other way; inactive = flat fitted curve, though single readings scatter.
% is scaled to controls: 0 for no effect and ±100 for the full control effect.

The experiment in a line: qHTS assay to identify small molecule antagonists of the androgen receptor (AR) signaling pathway using the MDA cell line - cell viability counter screen (AID 743041; also: nearly all actives have a fitted effect of over 45% in size). The following applies: MDA-kb2 viability, CellTiter-Fluor, 16 h, cells co-treated with R1881 androgen agonist; series mostly up to 70.3 µM; viability change, negative = cytotoxic: at the top concentration. The source says:
National Center for Advancing Translational Sciences [NCATS]
NIH Chemical Genomics Center [NCGC]
U.S. Environmental Protection Agency [EPA]
National Institutes of Environmental Health Sciences [NIEHS]
National Toxicology Program [NTP]
U.S. Food and Drug Administration [FDA]
Androgen receptor (AR), a nuclear hormone receptor, plays a critical role in AR-dependent prostate cancer and other androgen related diseases. Endocrine disrupting chemicals (EDCs) and their interactions with steroid hormone receptors like AR may cause disruption of normal endocrine function as well as interfere with metabolic homeostasis, reproduction, developmental and behavioral functions. To identify the compounds that inhibit AR signaling, MDA-kb2 AR-luc cell line (from ATCC, deposited by Wilson et al.) was used to screen the Tox21 10K compound library. MDA-kb2 AR-luc cell line is human breast carcinoma cell line that was stably transfected with a luciferase reporter gene under control of the MMTV promoter containing response elements for both androgen receptor (AR) and glucocorticoid receptor (GR). The cytotoxicity of the Tox21 compound library against the MDA-kb2 AR-luc cell line was tested in parallel by measuring the cell viability using CellTiter-Fluor assay (Promega, Madison, WI) in the same wells.
Tox21 Assay Protocol Summary:
MDA-kb2 AR-luc cells were dispensed at 3,000 cells/4 uL/well of culture medium into white wall/solid-bottom 1536-well plates using a Multidrop Combi (ThermoFisher Scientific, Waltham, MA) dispenser. After the assay plates were incubated at a 37C and 0% CO2 for 5 hr, 23 nL of compounds dissolved in DMSO, positive controls or DMSO only was transferred to the assay plate by a Pintool station (Kalypsys, San Diego, CA), followed by addition of 1 uL of agonist (R1881) in culture medium using a Bioraptr Flying Reagent Dispenser (FRD) workstation (Beckman Coulter, Indianapolis, IN, USA). The plates were incubated at a 37C and 0% CO2 for 16 h. After 15.5 h incubation, 1uL of CellTiter-Fluor reagent (Promega) was added using a Bioraptr FRD to each plate for measuring cytotoxicity. The fluorescence intensity was quantified on a ViewLux plate reader (PerkinElmer, Shelton, CT) following 30 min incubation at 37C and 0% CO2.
On the technique in general: Quantitative high-throughput screening tests each substance at several concentrations.
As to `CCCCCC[C@@H](O)C/C=C\CCCCCCCC(=O)OC`, the “viability change, negative = cytotoxic” value was 28.8% [at 95 µM] (inactive).

Consider `CN(C)c1ccc(CCO)cc1`, for which the “viability change, negative = cytotoxic” value is 1.29% (inactive).

As to `C[C@@H](c1ncncc1F)C(O)(Cn1cncn1)c1ccc(F)cc1F` (stereo not given in full), the “viability change, negative = cytotoxic” value was -6.17% (inactive).

For `NCc1ccccc1Sc1ccccc1CO`, the “viability change, negative = cytotoxic” value was 0.212% (inactive).

On to `COc1ccnc(CS(=O)c2nc3ccc(OC(F)F)cc3[nH]2)c1OC` (stereo not given), for which the “viability change, negative = cytotoxic” value is 2.92% (inactive).

Consider `O=C(O)C1(C(=O)Nc2ccc(Cl)cc2Cl)CC1`, for which the “viability change, negative = cytotoxic” value was -11.6% (inactive).

In the case of `CCCCC`, the Potency result is “inactive”.

On to `CCCCC/C=C\C/C=C\CCCCCCCC(=O)NC(C)c1ccccc1` (stereo not given), for which the “viability change, negative = cytotoxic” value is -6.44% (inactive).

Turning to `CC(=O)c1cccc([N+](=O)[O-])c1`, the “viability change, negative = cytotoxic” value was 1.15% (inactive).

As for `Nc1ccccc1S(=O)(=O)c1ccccc1`, the “viability change, negative = cytotoxic” value was -1.09% (inactive).

In the case of `C[N+]1(C)CCC(OC(=O)C(O)(c2ccccc2)C2CCCC2)C1` (stereo not given), the Potency result was “inactive”.

Consider `Nc1ccc(S(=O)(=O)Nc2ccccc2)cc1`, for which the “viability change, negative = cytotoxic” value was 4.13% (inactive).

On to `CNC(=O)CN(CCN(CCN(CC(=O)[O-])CC(=O)NC)CC(=O)[O-])CC(=O)[O-].O.[Gd+3]`, for which the Potency entry is “inactive”.

For the molecule `OCCNCc1ccccc1`, the “viability change, negative = cytotoxic” value was -0.418% (inactive).

As to `CCO[Si](CCCCl)(OCC)OCC`, the “viability change, negative = cytotoxic” value is 5.22% (inactive).

`c1ccc(-c2ccccn2)nc1`: the “viability change, negative = cytotoxic” value was 0.547% (inactive).

On to `CC(COCCO)OCCO` (stereo not given), for which the “viability change, negative = cytotoxic” value is 7.86% (inactive).

As for `CN(C)c1ccc(C(c2ccccc2)c2ccc(N(C)C)cc2)cc1`, the “viability change, negative = cytotoxic” value was 0.934% (inactive).

As for `Cc1oc(-c2ccccc2)nc1CCOc1cccc2c1ccn2CCC(=O)O`, the “viability change, negative = cytotoxic” value was 4.09% (inactive).

Regarding `c1ccc(CNCCNCc2ccccc2)cc1`, the “viability change, negative = cytotoxic” value is 11.9% (inactive).

As for `CC(=O)[O][Al]`, the “viability change, negative = cytotoxic” value was -1.44% [at 95 µM] (inactive).

Consider `O=C1OC(=O)C2C3C=CC(C3)C12` (stereo not given), for which the “viability change, negative = cytotoxic” value was -12% (inactive).

With `CCN(CC)CCOC(=O)C(c1ccccc1)C1CCCCC1` (stereo not given), the “viability change, negative = cytotoxic” value was 3.8% (inactive).

Regarding `COc1cc2nc(N(C)CCCNC(=O)C3CCCO3)nc(N)c2cc1OC` (stereo not given), the “viability change, negative = cytotoxic” value is 0.673% [at 32.5 µM] (inactive).

Consider `CCCn1cnc2c1c(=O)n(CCCCC(C)=O)c(=O)n2C`, for which the “viability change, negative = cytotoxic” value was 2.88% (inactive).

On to `CCC(CC)Nc1ccc(C)c(C)c1`, for which the “viability change, negative = cytotoxic” value was 29.8% (inactive).

On to `O=C1CCCCCCCCCCCC(=O)OCCO1`, for which the “viability change, negative = cytotoxic” value was -11% (inactive).

In the case of `CCCCC(CC)COC(=O)COc1ccc(Cl)cc1Cl` (stereo not given), the “viability change, negative = cytotoxic” value is -2.84% [at 95 µM] (inactive).

As for `CC(C)(COC(=O)c1ccccc1)COC(=O)c1ccccc1`, the “viability change, negative = cytotoxic” value was 12.3% (inactive).

Regarding `CCN(CC)CCNc1ccc(CNC=O)c2sc3ccc(OC)cc3c(=O)c12`, the “viability change, negative = cytotoxic” value is -18.9% (inactive).

For the molecule `C=CCOC(=O)CCC1CCCCC1`, the “viability change, negative = cytotoxic” value was 13.9% (inactive).

Consider `CN(C)C(=O)NC1(c2ccccc2)CCN(CC[C@@]2(c3ccc(F)c(F)c3)CN(C(=O)c3ccccc3)CCO2)CC1`, for which the “viability change, negative = cytotoxic” value is 0.145% (inactive).

As for `CCCCCCCCCOS(=O)(=O)O`, the “viability change, negative = cytotoxic” value is -0.0732% (inactive).

Turning to `O=C1c2ccccc2S(=O)(=O)N1CCCCN1CCN(c2ncccn2)CC1`, the “viability change, negative = cytotoxic” value is 4% (inactive).

As for `O=C(O)C(S)C(S)C(=O)O` (stereo not given), the “viability change, negative = cytotoxic” value is -14.9% (inactive).

For `CN1CCN(C(c2ccccc2)c2ccccc2)CC1`, the “viability change, negative = cytotoxic” value was 11.3% [at 32.5 µM] (inactive).

On to `ClCCOCCOCCCl`, for which the “viability change, negative = cytotoxic” value is 14.6% (inactive).

As for `CCC(=O)O[C@]1(C(=O)CCl)[C@@H](C)C[C@H]2[C@@H]3CCC4=CC(=O)C=C[C@]4(C)[C@@]3(F)[C@@H](O)C[C@@]21C`, the “viability change, negative = cytotoxic” value was -3.24% (inactive).

For `CCCCOC(=O)CCCCCCCC(=O)OCCCC`, the “viability change, negative = cytotoxic” value is -3.21% (inactive).

For `c1cc(CCCc2ccncc2)ccn1`, the “viability change, negative = cytotoxic” value is 2.61% (inactive).
